# In the library only some 18% were active in any assay of this set; here they are far more common.
# TDP1 cell noCPT – qHTS for Inhibitors of human tyrosyl-DNA phosphodiesterase 1 (TDP1): qHTS in cells in absence of CPT; DT40 Tdp1-/- hTDP1 cells, no CPT, ATP luminescence, 48 h; Potency, µM (titrated, usually from 46.2 µM), for inactives: at the top dose activity change, negative = growth inhibition, actives largely listed as inhibitors; 420,000 compounds, 15% hits; AID 686978, 2013; also: nearly all actives have a fitted effect of over 55% in size
#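 Growth of hTDP1-complemented DT40 Tdp1-knockout cells is measured by ATP luminescence after at least 48 hr compound exposure at 37 °C, with DMSO substituting for the 20 nM CPT used in the parallel screen.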
# VDR inhibitor – blocks the human vitamin D receptor. 400,000 compounds, 0.93% hits. Potency, µM, inactives show max response, negative = inhibition, actives largely listed as inhibitors. VDR-SRC2-3 peptide fluorescence polarization, 2 h. P11473
#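 VDR–SRC2-3 interaction, FP format. Cmpds 23 nl via pintool, brief spin, 2 h ambient incubation.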
# PLK1 PBD inh – blocks phosphopeptide binding to human PLK1 polo-box domain; P53350; Plk1 PBD binding of FITC phosphopeptide, fluorescence polarization; Potency, µM, for inactives: max response, negative = inhibition, usual class: inhibitors; 360,000 compounds, 2.8% hits; also: series mostly up to about 57 µM; nearly all actives have a fitted effect of over 65% in size
# Target sequence (P53350 whole entry, looked up, the tested form may be a part): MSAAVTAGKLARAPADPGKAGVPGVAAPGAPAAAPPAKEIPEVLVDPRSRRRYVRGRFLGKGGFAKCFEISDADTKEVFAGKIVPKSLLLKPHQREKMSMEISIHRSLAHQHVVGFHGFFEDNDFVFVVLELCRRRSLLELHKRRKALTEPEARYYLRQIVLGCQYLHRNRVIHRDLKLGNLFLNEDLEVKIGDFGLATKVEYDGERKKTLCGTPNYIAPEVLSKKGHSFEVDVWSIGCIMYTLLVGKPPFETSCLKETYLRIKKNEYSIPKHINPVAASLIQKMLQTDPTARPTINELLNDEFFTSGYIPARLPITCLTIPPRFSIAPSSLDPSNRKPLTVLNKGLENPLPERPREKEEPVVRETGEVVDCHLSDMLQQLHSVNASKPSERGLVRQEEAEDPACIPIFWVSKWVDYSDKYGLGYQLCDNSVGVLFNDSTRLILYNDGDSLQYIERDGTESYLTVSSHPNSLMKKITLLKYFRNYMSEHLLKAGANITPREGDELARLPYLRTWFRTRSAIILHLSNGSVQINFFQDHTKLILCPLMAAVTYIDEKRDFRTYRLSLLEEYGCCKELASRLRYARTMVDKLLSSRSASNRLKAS
# TDP1 inh – inhibitors of human tyrosyl-DNA phosphodiesterase TDP1; Q9NUW8; recombinant TDP1, AlphaScreen DNA substrate cleavage; Potency, µM (series often up to 130 µM), for inactives: at the highest dose activity change, negative = inhibition, most hits filed as inhibitors; 350,000 compounds, 0.28% hits; AID 485290; also: nearly all actives have a fitted effect of over 40% in size
#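 E. coli-derived human Tdp1, 1 nM final. Cpd preinc 15 min RT; substrate 15 nM final, 5 min RT; AS bead mix 10 ug/ml final, 10 min RT. Signal loss = tyrosine-FITC cleavage. No-enzyme wells = max signal.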
# KAT2A inh – inhibitors of human GCN5L2 histone acetyltransferase; GCN5L2 HAT assay, ThioGlo1 CoA-SH fluorescence; Potency, µM (highest dose often 58.9 µM), for inactives: top-dose activity change, negative = inhibition, hits mostly inhibitors; 390,000 compounds, 0.21% hits
#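 qHTS, 1536-well. 20nM enzyme, pH 7.5 HEPES/EDTA/Tween-20 buffer; 15 min compound preinc., RT. Start: 75uM H3(1-25), 70uM AcCoA, 50uM ThioGlo1. Read Ex340/Em540 at t=0 (autofluorescence flag) and t=20 min.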
# DT40 TDP1 CPT – DT40-hTDP1 cell growth loss with CPT. chicken DT40 Tdp1-/-;hTDP1 cells + 20 nM CPT, ATP luminescence, 48 h. Potency, µM (highest dose often 46.2 µM), inactives show at the top dose activity change, negative = growth inhibition, most hits filed as inhibitors. 420,000 compounds, 12% hits. AID 686979; also: nearly all actives have a fitted effect of over 55% in size
#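 Chicken DT40 Tdp1-/- cells stably complemented with human TDP1 were seeded at 400 cells/well in medium containing 20 nM camptothecin, exposed to pin-transferred compounds, and grown at 37 °C for at least 48 hr. Viability was read as ATP luminescence.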
# * marks the source's active call; other numbers are inactive results; ? = inconclusive; nt = no result given; [ ] = dose if it differs, or a comment. Calls follow the shape of the dose curve; as a rule, active = well fitted curve in the direction sought with a large enough effect; inconclusive = small, poorly fitted or top-dose-only effect, or another doubt; inactive = no such curve, though single readings can be large; an effect the other way counts as inactive or inconclusive. % is scaled to controls: 0 for no effect and ±100 for the full control effect; potency is read from the fitted curve at half-maximal effect.
SMILES,TDP1 cell noCPT,VDR inhibitor,PLK1 PBD inh,TDP1 inh,KAT2A inh,DT40 TDP1 CPT
O=C(NNC(=O)c1ccc(S(=O)(=O)N2CCOCC2)cc1)c1ccccc1,4%,-9%,-3%,6%,-16%,-3%
Cc1cc(=O)n2nc(N3CCC(C(=O)Nc4ccc(Br)c(C)c4)CC3)sc2n1,-29%,8%,nt,8%,-4%,15µM*
Cc1ccc(NS(=O)(=O)c2ccc3c(c2)n(C)c(=O)n3C)cc1,-21%,-5%,-2%,nt,-17%,?
Cc1ccc(S(=O)(=O)Oc2ccccc2/C=C2/SC(=O)NC2=O)cc1,0%,-17%,-16%,7%,-12%,3%
Cc1ccc([C@H]2N[C@]3(CCCN(Cc4ccc(Br)cc4)C3=O)[C@H]3C(=O)N(Cc4ccccc4)C(=O)[C@@H]23)cc1,29µM*,nt,-12%,nt,nt,21µM*
O=C(NC(=S)N1CCN(Cc2ccccc2)CC1)c1cccnc1,21µM*,-11%,-4%,3%,1%,16µM*
Cc1oc(-c2ccc(Cl)cc2)nc1CN1CCCC(C(=O)NCCCN2CCCC2=O)C1 (stereo not drawn),8.2µM*,-14%,-8%,-1%,-22%,8.2µM*
C[N+](C)(C)CCN1CCc2ccccc21,-19%,nt,-2%,nt,nt,-6%
CS(=O)(=O)Nc1ccccc1C(=O)OCc1cc(=O)n2nc(C3CCCCC3)sc2n1,?,3%,nt,4%,-16%,?
OC(CNC1CCCCC1)CON=C1CCSc2c(Cl)cccc21 (stereo not drawn),8.2µM*,nt,3%,nt,nt,23µM*
COc1ccc(-c2csc(NC(=S)NC(=O)c3ccco3)n2)cc1Br,2.9µM*,4%,-11%,0%,-2%,10µM*
COC(=O)c1sc(-c2ccc(C(C)(C)C)cc2)cc1NC(=O)c1ccccc1C(=O)O,?,?,21µM*,4%,?,?
Cc1n[nH]c(C)c1CCNC(=O)C1CCC(=O)N(CCc2cccc(F)c2)C1 (stereo not drawn),-12%,-15%,-6%,1%,0%,?
COc1cccc(CN2CCC2(C)C(=O)Nc2cccc3cccnc23)c1OC (stereo not drawn),18µM*,nt,-3%,nt,nt,16µM*
COc1ccc(C(=O)c2sc3nc(-c4ccc(F)cc4)ccc3c2N)cc1,-13%,-9%,nt,nt,-3%,-23%
Cc1ccc(S(=O)(=O)c2cn(Cc3ccccc3Cl)c3ccc(F)cc3c2=O)cc1,16µM*,-11%,nt,4%,1%,18µM*
COC(=O)Cc1ccc(OC2(C)CCN(Cc3ccc(-c4ccccn4)cc3)C2)cc1 (stereo not drawn),?,nt,-10%,nt,nt,?
C[C@@H](NCCCn1cnc2c(OCc3ccccc3)ncnc21)c1cccc2ccccc12,16µM*,0%,-8%,nt,nt,?
CCCCn1c(=O)[nH]c(=O)c2c1nc(-c1ccsc1)n2Cc1ccccc1,29µM*,3%,-13%,2%,-19%,?
COc1ccc(CC(=O)NCc2ccc3c(c2)OCO3)cc1,-40%,5%,24µM*,3%,-2%,-11%
Cc1ccc(N=C2NC(=O)/C(=C/C=C/c3ccco3)S2)cc1,23µM*,?,?,-6%,-7%,?
CCc1ccc(NC(=O)c2sc3nc(-c4ccccc4)cn3c2C)cc1,?,-5%,nt,3%,-1%,?
CCCN(C(=O)C1CCN(S(=O)(=O)c2c(C)noc2/C=C/c2ccc(C)cc2)CC1)c1ccccc1F,23µM*,-8%,nt,-5%,1%,?
CC(C)(C)c1ccc(S(=O)(=O)c2cnc(SCC(=O)Nc3ccc4c(c3)OCCO4)[nH]c2=O)cc1,3%,0%,nt,1%,?,-2%
Cc1ccc(C)c(N2CCN(C(=O)c3ccc4nsnc4c3)CC2)c1,13µM*,-2%,4%,5%,-7%,12µM*
SMILES,TDP1 cell noCPT,VDR inhibitor,PLK1 PBD inh,TDP1 inh,KAT2A inh,DT40 TDP1 CPT
COc1ccccc1Cn1cc(C(=O)c2ccc(Cl)cc2)c(=O)c2ccccc21,15µM*,6%,nt,5%,-3%,23µM*
CCOC(=O)Cc1csc(/N=C/c2c(O)n(-c3ccccc3C(F)(F)F)c(=O)c3ccccc23)n1,?,12%,13%,3%,-19%,21µM*
O=C(NC1CCCC1)c1cc2nc(-c3ccccc3)cc(-c3ccccc3)n2n1,?,-10%,2%,nt,2%,?
CCOc1ccccc1CNC(=O)c1nn(C)c2c1CS(=O)(=O)c1ccccc1-2,?,-4%,-13%,-1%,-3%,18µM*
O=C1C2CCCCN2C(=O)N1CCN1CCN(c2ccc([N+](=O)[O-])cc2)CC1 (stereo not drawn),?,?,-10%,2%,-9%,-24%
O=C(Cc1ccc(-c2ccccc2)cc1)NCCS(=O)(=O)N1CCN(c2ccccc2F)CC1,15µM*,4%,nt,-4%,-7%,10µM*
CCOc1ccc(N(CC(=O)NC(C)(C)C)C(=O)CCC(=O)Nc2nccs2)cc1,-8%,12%,5%,4%,-3%,51%
COc1ccccc1N1Cc2ccccc2C1,16µM*,-17%,?,11%,-5%,26µM*
C[C@@H]1CN([C@H](C)CO)S(=O)(=O)c2ccc(Br)cc2O[C@@H]1CN(C)C(=O)Nc1ccc(C(F)(F)F)cc1,?,nt,2%,nt,nt,21µM*
CN=C(NC#N)NCCSC[C@H]1N=CN=C1C,nt,-6%,nt,15%[21 µM],8%[21.4 µM],nt
COc1cc(Cl)c(C)cc1NC(=O)CN1c2ccccc2S(=O)(=O)c2ccccc21,?,1%,nt,4%,1%,?

# Assay outcomes as filed in PubChem BioAssay.
